OD600 absorbance data for 50 molecules are collected here from PubChem BioAssay AID1053175 (ICCB-Longwood Screening Facility, Harvard Medical School, 2014).

Several values for one entry are separate records, joined by “and”; a condition that tells them apart may be missing. Identical values can stand only once. The campaign covered roughly 330,000 compounds. About 700 (0.21%) were called active. This is one part of a sample in which actives are shown more often than they occur.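 Rule for the calls: active = OD600 absorbance below the run mean of sample wells minus 3.6 SD, in any replicate (cut at about 0.56 in these data); inactive = the rest.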

The assay is described as follows: E. coli growth inhibition, primary screen, OD600 (AID 1053175). The conditions noted are these: Escherichia coli growth, OD600, 23 h; stronger effect = lower value.
With `CCOC(=O)C1(CCOc2ccccc2)CCN(Cc2cc(OC)c(O)cc2Cl)CC1`, the OD600 absorbance was 0.602 (inactive).

`CC(=NNC(=O)C1CC1)c1ccc(NC(=O)c2ccc(Br)o2)cc1`: the OD600 absorbance was 0.697 (inactive). Then `CCCC(CNC(CNC)C(C)O)NCCc1ccc(OC)cc1` (stereo not given), with 0.679 (inactive); and `CCC(C)N1CCC2(CC1)N=c1c(c3c4c5c(C)c(O)c3c(O)c1=NC(=O)C(C)=CC=CC(C)C(O)C(C)C(O)C(C)C(OC(C)=O)C(C)C(OC)C=CO[C@@](C)(O5)C4=O)N2` (stereo not given in full), with 0.076 (active); and `O=C(CN1CCN(c2ccc(F)cc2)CC1)Nc1ccccc1`, with 0.673 (inactive).

In the case of `CCn1cc(S(=O)(=O)c2cccc(C)c2)c(=O)c2cc(F)c(N3CCN(C)CC3)cc21`, the OD600 absorbance was 0.662 (inactive). Then `COc1ccc(C(=O)ON=C2CCS(=O)(=O)c3sccc32)cc1`, with 0.66 (inactive); and `CCN1C(Nc2ccccc2)=NCC1CC(C)C` (stereo not given), with 0.698 (inactive); and `COc1cc(C=NNC(=O)c2ccc3c(c2)OCCO3)cc(Br)c1O`, with 0.712 (inactive).

On to `O=C(O)c1cc2c(o1)CCCC2=NO`, for which the OD600 absorbance was 0.711 (inactive). Regarding `Cc1csc(NC(=S)Nc2cccc(Cl)c2)n1`, the OD600 absorbance is 0.618 (inactive). Regarding `Cc1ccc(C2=[N+]([O-])C3(CCCCCC3=NNC(N)=S)N(O)C2(C)C)o1` (stereo not given), the OD600 absorbance is 0.771 (inactive).

In the case of `Cc1cccc(NC(=O)c2ccc([N+](=O)[O-])o2)c1`, the OD600 absorbance is 0.475 (active). For `Cc1[nH]c2ccccc2c1C=NNC(=S)NC(C)C`, the OD600 absorbance is 0.649 (inactive). Then `CCOC(=O)C1C2COc3ccccc3C2N2C(=O)N(c3cccc(Cl)c3)C(=O)[C@@]12C` (stereo not given in full), with 0.65 (inactive) and 0.728 (inactive).

As for `Cc1ccc(NCC(=O)NN=Cc2ccc([N+](=O)[O-])o2)cc1`, the OD600 absorbance was 0.564 (inactive).

For the molecule `CCNS(=O)(=O)c1ccc(NC(=O)Nc2cccc(C(F)(F)F)c2)cc1`, the OD600 absorbance was 0.51 (active). Then `CCN=c1scc(C)n1N=Cc1cc(Br)c(O)c(OC)c1`, with 0.689 (inactive); and `CC(=O)Nc1ccc(C(C)=NNC(=O)c2ccc(-c3ccccc3)cc2)cc1`, with 0.685 (inactive). On to `Cc1nc2ccccn2c1C(=O)NN=Cc1ccc2c(c1)OCO2`, for which the OD600 absorbance is 0.657 (inactive).

Consider `Clc1c(OCCCn2ccnc2)ccc2ccccc12`, for which the OD600 absorbance is 0.49 (active). Consider `C=CCN1c2ccccc2[C@]23CC(C(=O)OC)N(C(=O)c4cc(C)oc4C)C2=NC(C(=O)OC)=C(C(=O)OC)C13` (stereo not given in full), for which the OD600 absorbance was 0.651 (inactive). Turning to `O=C(O)COc1ccc(C=NNC(=O)c2cccc3ccccc23)cc1`, the OD600 absorbance is 0.692 (inactive). Turning to `O=C(O)c1ccc(NN=Cc2ccc(-c3ccc(Cl)cc3Cl)o2)cc1`, the OD600 absorbance is 0.671 (inactive). With `C/[N+]([O-])=C\c1ccc([N+](=O)[O-])o1`, the OD600 absorbance was 0.0665 (active).

On to `Cc1cccc(NC(=S)Nc2ccc(Cl)c(Cl)c2)c1`, for which the OD600 absorbance was 0.495 (active). Turning to `CCc1c(Nc2ccccc2Cl)nc(N)[nH]c1=O`, the OD600 absorbance is 0.475 (active).

For `COC(=O)c1cccc(C23CC4(C2)C(CN(CC2CCCCC2)C4c2ccccc2)C3c2ccccc2)c1` (stereo not given), the OD600 absorbance was 0.699 (inactive). Then `Cc1ccc(C=NNC(=O)Cn2cnc3ccccc32)o1`, with 0.676 (inactive). Take `CCCCNC(=O)c1cn(CC)c2cc(N3CCN(C(=O)c4ccco4)CC3)c(F)cc2c1=O`: the OD600 absorbance was 0.458 (active). Then `Cc1nn(-c2ccccc2)c(C)c1C=NNC(=O)c1cc(-c2cccs2)[nH]n1`, with 0.602 (inactive). Regarding `COc1ccccc1NC(=S)N1CCN(c2ccc(F)cc2)CC1`, the OD600 absorbance is 0.68 (inactive).

Consider `Cn1ccc(=Nc2ccc(NC(=O)c3ccc(N=c4ccn(C)c5ccc([N+](=O)[O-])cc45)cc3)cc2)cc1`, for which the OD600 absorbance was 0.104 (active). For `Cc1ccccc1C(=O)ON=C1CCS(=O)(=O)c2sccc21`, the OD600 absorbance is 0.706 (inactive).

Regarding `COc1cc(C=NNC(=O)c2ccc3c(c2)OCCO3)c(Br)c(Br)c1O`, the OD600 absorbance is 0.727 (inactive). Regarding `CCc1ccc(NC(=O)CC(C)=NNC(=O)OCc2ccc(OC)cc2)cc1`, the OD600 absorbance was 0.657 (inactive). Then `OC(CNCC1CCCO1)Cn1c2ccc(Br)cc2c2cc(Br)ccc21` (stereo not given), with 0.547 (active); and `O=C(COC(=O)c1ccc(F)cc1)NCC1COc2ccccc2O1` (stereo not given), with 0.688 (inactive); and `CC(C)(C)c1[nH]c2ccccc2c1C=NO`, with 0.683 (inactive). Then `CCOC(=O)C1C2COc3ccc(Cl)cc3C2N2C(=O)c3ccc(C)cc3NC(=O)[C@@]12C` (stereo not given in full), with 0.705 (inactive). Then `CC(=NNc1nnc(C)c(=O)[nH]1)C(=O)O`, with 0.72 (inactive); and `CS(=O)(=O)N(CC(=O)Nc1ccc(Cl)c(Cl)c1)C1CCCCC1`, with 0.703 (inactive); and `CN1CCN(CCC(=O)NN=Cc2cc([N+](=O)[O-])ccc2O)CC1`, with 0.633 (inactive). Regarding `S=C(Nc1cccc(Cl)c1)Nc1ccc2c(c1)OCCO2`, the OD600 absorbance was 0.613 (inactive). Then `CCc1noc(C)c1C(=O)NNC(=O)c1ccc(F)cc1`, with 0.692 (inactive). Then `O=C(Nc1ccc(Br)cn1)c1ccc([N+](=O)[O-])o1`, with 0.518 (inactive); and `CC(C)(C)C(COc1ccccc1[N+](=O)[O-])=NO`, with 0.627 (inactive).

With `COc1ccc(/C=C(\NC(=O)c2ccccc2)C(=O)NN=Cc2cccnc2)cc1`, the OD600 absorbance is 0.669 (inactive). As for `CCc1ccc(C=NNC(=O)Cc2ccc(OC)c(OC)c2)s1`, the OD600 absorbance was 0.627 (inactive). Then `C=CCSc1nsc(NC(=O)Nc2cccc(C(C)=O)c2)n1`, with 0.61 (inactive).
